# Test results as given in PubChem BioAssay (EPA / NIEHS).
# Records with an inconclusive call do not appear. Active and inactive are the calls of the source. How the source made its calls: active means hit-call score of the fitted dose curve at least 0.9, where 1 is the maximum; inconclusive means response in the unintended direction; inactive means score below 0.9.
# Assay: VALA_TUBIPS_Agonist_CellCount: Viability Assessment in the VALA Sciences human iPS-derived Endothelial Tubule Formation (TUBIPS) Agonism Assay (AID 2284338)
smiles,measurement,value
COCc1cnc(C2=NC(C)(C(C)C)C(=O)N2)c(C(=O)O)c1 (stereo unspecified),outcome,inactive
